Screening data (PubChem BioAssay)
A selection: hits, their analogues and other compounds. The true share with any hit is near 0.84%.
Redox H2O2 prof – compounds producing H2O2 with reducing agent – biochemical, NIH compound library profiling, artefact control for MLSCN library redox annotation, primary screen. DTT-dependent redox cycling H2O2, phenol red/HRP absorbance; 100% = 100 µM peroxide control, 0% = buffer. activation, % at 10 µM. 0.03% of 200,000 active;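 active = activation of at least 50% relative to the plate's high and low controls in the primary single-dose screen; inactive = activation below 50%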;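 also: compound incubated with DTT at 0.8 mM final as the reducing agent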
S1P3 antagonist – S1P3 (human) receptor antagonism | CHO S1P3 NFAT-BLA reporter, FRET fluorescence, antagonist mode | inhibition, % at 4.98 µM | 0.27% of 170,000 active;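 active = inhibition above the plate cutoff, the mean inhibition of test wells on that plate plus 3 SD, cut at about 28% in these data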;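 also: cells challenged with S1P at its EC80 of 0.8 µM; blue over green emission ratio from cleaved BLA substrate after 4 h stimulation; 0% = S1P-stimulated wells and 100% = unstimulated DMSO-only wells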
Target sequence (Q99500 whole entry, looked up): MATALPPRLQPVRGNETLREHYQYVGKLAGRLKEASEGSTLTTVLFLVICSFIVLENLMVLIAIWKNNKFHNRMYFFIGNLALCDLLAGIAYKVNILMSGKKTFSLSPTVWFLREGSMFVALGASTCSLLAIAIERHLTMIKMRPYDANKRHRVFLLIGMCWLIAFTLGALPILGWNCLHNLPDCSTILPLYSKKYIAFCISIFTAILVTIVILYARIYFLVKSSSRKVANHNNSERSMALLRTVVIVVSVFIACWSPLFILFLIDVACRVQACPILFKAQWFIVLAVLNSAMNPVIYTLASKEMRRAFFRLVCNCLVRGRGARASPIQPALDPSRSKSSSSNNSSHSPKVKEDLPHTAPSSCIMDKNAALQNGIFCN
p97 ATPase inh – human p97 ATPase inhibition. AID 1481. P55072. recombinant p97 ATPase, Kinase-Glo ATP luminescence, 3 h. 0.42% of 220,000 active. inhibition, % at 8 µM; in the data active = inhibition above about 15%;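 also: 0% = DMSO vehicle and 100% = wells lacking enzyme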
G6PDH CS – counter-screen for G6PDH assay hits: L. mesenteroides G6PDH inhibition; Purified L. mesenteroides G6PDH, diaphorase/resazurin coupled fluorescence, 45 min; AID 1020; inhibition, % at 5 µM; 0.12% of 200,000 active; in the data active = inhibition above about 50%
TbHK1 inh – T. brucei hexokinase 1 inhibition; 0.11% of 220,000 active; recombinant TbHK1, G6PDH-coupled NADH A340; AID 1430; inhibition, % at 10 µM;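 active = inhibition of 50% or more in the single-dose primary screen; inactive = inhibition below 50%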
* hit, by the source's call; / = not tested or not shown.

SMILES | Redox H2O2 prof | S1P3 antagonist | p97 ATPase inh | G6PDH CS | TbHK1 inh
N#Cc1cccc(N=Cc2c(O)ccc3ccccc23)c1 | -0.1 | -6.2 | 6.4 | 62.1* | 1.8
CCc1cccc(CC)c1N(COC)C(=O)Cn1nnc2ccccc21 | -0.2 | / | -5.8 | 8.6 | 0.7
CC1=C(CC(=O)c2ccccc2)C(=O)c2ccccc2C1=O | 2.1 | / | 0.1 | 56.1* | 1.8
CCn1c(=O)c2cc(C(=O)NC(C)C)sc2c2ccccc21 | / | -8.0 | 14.5* | / | -28.1
NC(=O)c1nn(-c2ccccc2)nc1NC(=O)CSc1nnnn1-c1ccc(Cl)cc1 | -0.1 | -7.6 | 3.0 | -4.1 | -4.7
N#C/C(=C\c1coc2ccc(O)cc2c1=O)C(=O)Nc1nc2ccccc2s1 | / | -1.8 | 43.2* | / | -8.3
COc1cccc(CC(NC(C)=O)C(=O)NC2CCN(c3c4c(nc5ncnn35)CCC4)CC2)c1OC (configuration not stated) | -0.3 | 3.2 | 2.2 | 11.4 | -2.2
COc1cc2c(cc1OC)-c1cc3ccc4c(c3c[n+]1CC2)OCO4 | 0.4 | -3.0 | 10.5 | 52.2* | -305.9
CC(C)CN(C(=O)CN1CCN(c2ccc(O)cc2)CC1)c1c(N)n(CC(C)C)c(=O)[nH]c1=O | -0.6 | 7.2 | 0.0 | 3.5 | -4.8
N#CC1=C(N)NC(=S)C(C(N)=O)C1c1ccc(Cl)cc1Cl (configuration not stated) | 0.0 | 5.6 | 2.9 | 0.5 | -2.7
Nc1ccc2c(c1)C/C(=C/c1ccco1)C2=O | 0.2 | 8.5 | 15.3* | 8.7 | -8.7
CN(C)c1ccc(C(=O)Nc2nc3c(s2)CCCC3)cc1 | -0.5 | 90.2* | 0.3 | -44.1 | -15.9
O=c1oc2c(O)c(O)cc3c(=O)oc4c(O)c(O)cc1c4c23 | 0.5 | -11.1 | 12.2 | 27.7 | 66.3*
COc1cc(C(=O)Nc2ccc(NC(=O)c3ccco3)nc2)cc(OC)c1OC | 1.6 | 8.8 | 2.7 | 0.6 | -3.0
Cc1cccc(NC2=C/C(=N/S(=O)(=O)c3cccs3)c3ccccc3C2=O)c1 | 6.4 | -8.3 | 0.6 | 53.4* | -4.5
Cc1cc(C)c(S(=O)(=O)/N=C2/C=C(SCC(=O)O)C(=O)c3ccccc32)cc1C | -0.3 | -12.7 | 1.2 | 51.4* | 3.8
CCCc1cc(=O)[nH]c(Nc2ccc(Cl)cc2)n1 | -0.6 | 5.7 | -1.2 | 5.6 | 5.6
CCOC(=O)c1[nH]c2ccccc2c1NC(=O)COC | -1.3 | 17.0 | 3.4 | 6.6 | -7.3
O=C(CN1CCCCC1)N1c2ccccc2Oc2ccccc21 | 2.0 | / | 3.0 | 1.0 | -5.0
CC(C)(C)C1CCc2onc(C(=O)NCc3ccc(F)cc3)c2C1 (configuration not stated) | -1.7 | 63.7* | -5.0 | 7.2 | 2.9
COc1cc(/C=C2\CC/C(=C\c3cc(OC)c(O)c(OC)c3)C2=O)cc(OC)c1O | 5.9 | 6.5 | 19.4* | 56.3* | -9.9
CCC(NC(C)C)C(O)c1ccc(O)c(O)c1 (configuration not stated) | 0.8 | -0.5 | 6.6 | 62.7* | 2.3
O=C(O)C1Nc2c(O)cccc2C2C=CCC12 (configuration not stated) | 1.0 | -10.8 | 22.8* | 24.2 | 6.0
CC1=CC(=C(C#N)c2nc3ccccc3s2)C=C(C)N1Cc1ccco1 | -1.2 | 56.2* | 4.2 | 1.5 | 0.3
NC(=O)CN1CCOCCN(CC(N)=O)CCOCC1 | / | 30.5 | / | 55.9* | /
SMILES | Redox H2O2 prof | S1P3 antagonist | p97 ATPase inh | G6PDH CS | TbHK1 inh
CCN(CC)CCNc1cc(C)nc2c1C(=O)C(=O)C=C2N1CCCCC1 | 0.6 | -28.6 | -1.4 | 51.0* | -7.3
COc1ccc(OCCC(=O)OCC(=O)NCc2ccco2)cc1 | -2.6 | / | 5.4 | 7.0 | 9.3
O=S(=O)(NCc1ccccn1)c1ccccc1 | 0.3 | / | 0.2 | 6.6 | -7.4
O=S(=O)(Cc1ccccc1)NCc1ccccn1 | 1.1 | 103.3* | 1.7 | 3.2 | 3.7
O=C1C(Nc2ccc(O)cc2)=C/C(=N/S(=O)(=O)c2cccs2)c2ccccc21 | -0.3 | -11.9 | 13.1 | 46.9 | 1.0
O=C(O)c1ccc(S(=O)(=O)c2ccc3c(c2)C(=O)N(Cc2ccco2)C3=O)cc1 | 2.3 | 105.7* | 5.4 | 10.8 | 3.4
Cc1ccc2c(c1)N(CC(=O)OC(CC(C)C)C(=O)NC1CCCC1)C(=O)CO2 (configuration not stated) | -1.4 | 89.5* | -5.5 | 7.6 | 0.8
C=CCc1cccc2cc(C(=O)Nc3ccccc3C(=O)O)c(=O)oc12 | -0.7 | 14.3 | 22.2* | 4.0 | 0.9
CCCc1cc(=O)[nH]c(Nc2ccc(OC)c(Cl)c2)n1 | 0.0 | 92.2* | -0.5 | -14.8 | 7.3
O=C(O)c1ccccc1Nc1cccc(C(F)(F)F)c1 | 0.4 | -17.0 | 15.1* | 7.1 | -4.0
COc1cc(C2Nc3ccc4ncccc4c3C3=C2C(=O)CCC3)cc(OC)c1O (configuration not stated) | 1.1 | -9.1 | 5.3 | 50.4* | -14.5
CC(C)=CCC/C(C)=C/C=N/NC(=O)c1ccccc1[N+](=O)[O-] | -8.1 | / | -1.4 | 3.0 | 2.3
CC(=O)NC(C)C(c1cccs1)N1CCN(c2ccccc2)CC1 (configuration not stated) | 1.9 | 63.6* | 2.2 | 3.7 | 7.5
C=CCNC(=S)/C(=C(\[O-])c1ccc(Cl)cc1)[n+]1ccccc1 | / | -8.5 | 14.7* | / | -12.6
O=C1CC(c2ccc(O)cc2)Oc2cc(O)cc(O)c21 (configuration not stated) | 0.3 | -4.2 | 6.1 | 23.0 | -24.6
Cn1c2c(c(O)c(-c3ccccc3)c1=O)C(=O)CC(C)(C)C2 | -0.2 | -0.8 | 1.0 | -7.5 | 5.6
[O-][N+]1=c2ccc(Nc3ccccc3)cc2=NC12CCCCC2 | 2.3 | 15.5 | -0.3 | 47.5 | -20.6
C=CCSC1=NN2CCS(=O)(=O)N=C2S1 | -0.2 | 5.0 | 0.3 | 11.2 | -0.9
O=C(N/N=C/c1c(Cl)cccc1Cl)c1ccccc1F | -0.3 | -9.6 | 2.7 | 7.5 | -2.4
O=c1[nH]c(Nc2ccccc2)cc2ccccc12 | -1.0 | -20.1 | 8.3 | 55.3* | -3.9
C=CCSC1=C(C#N)C(c2ccccc2OC)CC(=O)N1 (configuration not stated) | -0.1 | -18.5 | -1.7 | 10.7 | 0.7
Oc1nc(Nc2cccc(Cl)c2)sc1/C=C1\C=Nc2ccccc21 | 0.4 | -33.7 | 8.1 | -34.6 | 0.6
CCCCCOc1ccccc1C(=O)NCCCCCC(=O)O | / | 2.6 | 6.9 | / | -5.4
C=CS(=O)(=O)c1ccc(Oc2ccc(S(=O)(=O)C=C)cc2)cc1 | 0.3 | 99.5* | 10.7 | 1.0 | -6.8
CC(=O)c1sc(NC(=O)c2ccccc2F)nc1C | -0.9 | -10.2 | -14.9 | -6.2 | -32.1
CC(=O)Nc1ccc(S(=O)(=O)Nc2cccc(-c3csc(C)n3)c2)cc1 | -0.5 | 7.4 | -2.3 | 12.1 | 2.6
COCCNC(=S)Nc1ccc2nsnc2c1 | 0.3 | -20.6 | -0.3 | 34.8 | 4.3
CC1(C)CC(=O)c2sc(NS(=O)(=O)Cc3ccccc3)nc2C1 | 2.1 | -7.6 | 2.6 | 4.7 | -45.2
CC(C)(C)C(=O)NC(=S)Nc1ccc(Cl)c(C(=O)O)c1 | 0.3 | -5.5 | -0.9 | 13.9 | -10.4
CC(=O)N(C)C1=C(N2CCOCC2)C(=O)c2ccccc2C1=O | -3.9 | / | 1.5 | 55.2* | -10.2
